From PubChem
TDP1 cell noCPT – qHTS for Inhibitors of human tyrosyl-DNA phosphodiesterase 1 (TDP1): qHTS in cells in absence of CPT; Potency, µM (highest dose often 46.2 µM), inactives show at the top dose activity change, negative = growth inhibition, actives largely listed as inhibitors; DT40 Tdp1-/- hTDP1 cells, no CPT, ATP luminescence, 48 h; hit rate 15% among 420,000; also: nearly all actives have a fitted effect of over 55% in size
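Chicken DT40 Tdp1-/- cells stably complemented with human TDP1 were seeded at 400 cells/well with DMSO in place of 20 nM camptothecin. After compound pinning, cells grew at least 48 hr at 37 °C; viability read by CellTiter-Glo luminescence.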
KB-V1 cytotox – qHTS assay for MDR1-selective chemotherapeutics: Primary screen using the drug-selected MDR subline cells KB-V1. Potency, µM (top dose mostly 46.1 µM), most hits filed as cytotoxic. KB-V1 MDR cells viability, CellTiter-Glo, 72 h. hit rate 3.4% among 400,000. AID 1347076, 2019; also: nearly all actives have a fitted effect of over 60% in size
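Drug-selected KB-V1 cells, grown in DMEM lacking phenol red with 10% FBS, receive compound titrations; after three days at 37 degrees C, surviving cell ATP is quantified by CellTiter-Glo luminescence and responses normalized and curve-fitted.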
DT40 TDP1 CPT – qHTS for Inhibitors of human tyrosyl-DNA phosphodiesterase 1 (TDP1): qHTS in cells in presence of CPT; chicken DT40 Tdp1-/-;hTDP1 cells + 20 nM CPT, ATP luminescence, 48 h; hit rate 12% among 420,000; Potency, µM (series often up to 46.2 µM), without a hit: at the highest dose activity change, negative = growth inhibition, usual class: inhibitors; also: nearly all actives have a fitted effect of over 55% in size
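Chicken DT40 Tdp1-/- cells stably complemented with human TDP1 were seeded at 400 cells/well in medium containing 20 nM camptothecin, exposed to pin-transferred compounds, and grown at 37 °C for at least 48 hr. Viability was read as ATP luminescence.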
HT1080NT lethal – qHTS for induction of synthetic lethality in tumor cells producing 2HG: qHTS for the HT-1080-NT fibrosarcoma cell line. HT-1080-NT fibrosarcoma viability, CellTiter-Glo ATP luminescence, 48 h. AID 686970, 2013. hit rate 1.6% among 360,000. Potency, µM (series often up to 46.1 µM), inactives show at the highest dose activity, negative = less viability, most hits filed as cytotoxic;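 also: NT is the 2HG producing partner of a matched IDH1 knockdown line; 0% = DMSO-treated cells and -100% = media-only wells without cells; nearly all actives have a fitted effect of over 55% in size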
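Viability by CellTiter-Glo luminescence after 48 h compound exposure at 37C of HT-1080-NT cells (750/well, RPMI, 5% FBS). % activity scaled between DMSO wells and medium-only wells, then curve-fitted and categorized by curve class.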
KB-3-1 cytotox – qHTS assay for MDR1-selective chemotherapeutics: Primary screen using the parental adenocarcinoma cell KB-3-1 | KB-3-1 viability, CellTiter-Glo ATP luminescence, 72 h | Potency, µM (highest dose often 46.1 µM), actives largely listed as cytotoxic | hit rate 1.4% among 400,000 | AID 1347075, 2019; also: nearly all actives have a fitted effect of over 60% in size
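Screening of KB-3-1 cells (DMEM, 10% FBS, phenol-red free) ran from lowest to highest compound concentration; after 72 h at 37 °C viability was read luminescently and curves fitted.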
HT1080 IDH1KD tx – qHTS for induction of synthetic lethality in tumor cells producing 2HG: qHTS for the HT-1080-IDH1KD cell line | HT-1080 IDH1 knockdown viability, ATP luminescence, 48 h | Potency, µM (titrated, usually from 46.1 µM), without a hit: at the top dose activity, negative = toxicity, usual class: cytotoxic | hit rate 2% among 360,000 | AID 686971, 2013;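 also: 0% = DMSO wells and -100% = cell-free medium wells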
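In this qHTS, HT-1080 cells depleted of IDH1 are exposed for 48 h at 37 °C to compound titrations. Toxicity is scored from CellTiter-Glo luminescence, with DMSO as full viability and medium alone as none.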
* = called active by the depositor; i = inactive; ? = inconclusive; / = not tested or not shown. Sampled rows, rich in hits. Any-hit rate of the full collection: about 19%. Calls follow the shape of the dose curve; as a rule, active = well fitted curve in the direction sought with a large enough effect; inconclusive = small, poorly fitted or top-dose-only effect, or another doubt; inactive = no such curve, though single readings can be large; an effect the other way counts as inactive or inconclusive. Unless noted, % is scaled to controls: 0 for no effect and ±100 for the full control effect; potency is read from the fitted curve at half-maximal effect.

SMILES	TDP1 cell noCPT	KB-V1 cytotox	DT40 TDP1 CPT	HT1080NT lethal	KB-3-1 cytotox	HT1080 IDH1KD tx
Cc1nc(N2CCOCC2)c2c(C(=O)Nc3cccc(C(F)(F)F)c3)c(C)oc2n1	-3%	/	-13%	/	/	/
Fc1cccc(Cc2c(C3CCCCC3)nc3c4ccccc4ccn23)c1	13µM*	?	23µM*	0%	i	-1%
CCOC(=O)c1c(C)[nH]c(C)c1S(=O)(=O)NCC(=O)Nc1cccc(C(F)(F)F)c1	-22%	i	?	/	i	/
Cc1nc2cc(NC(=O)c3ccc([N+](=O)[O-])s3)ccc2s1	5.2µM*	?	2.9µM*	-11%	i	-3%
O=C(/C(=N\Nc1ccc([N+](=O)[O-])cc1)Sc1nnnn1-c1ccccc1)c1ccccc1	?	16µM*	?	?	i	23µM*
CC(=O)c1ccc(N2CCN(CC(O)COC(c3ccccc3)c3ccccc3C)CC2)cc1 (stereo not drawn)	?	i	23µM*	?	i	?
Cc1oc(-c2ccccc2Cl)nc1CS(=O)(=O)CC(=O)NC1CCCC1	?	i	15%	-1%	i	-1%
Cc1ccc(NC(=O)CN(C)S(=O)(=O)c2cccc3cccnc23)cc1C	15µM*	i	?	-4%	i	-1%
CC(C)(C)c1ccc(S(=O)(=O)N2CC(=O)Nc3ccccc32)cc1	?	i	-5%	-1%	i	-8%
CC(Sc1nc2ccccc2c(=O)n1CC1CCCO1)C(=O)N(C)c1ccccc1 (stereo not drawn)	5.8µM*	i	21µM*	-8%	i	0%
O=S(=O)(c1ccc(Cl)cc1)N1CCN(c2nc(-c3ccccc3)nc3ccccc23)CC1	10µM*	i	?	/	i	/
C=CCOCC(O)Cn1c(N2CCCC2)nc2c1c(=O)[nH]c(=O)n2C (stereo not drawn)	11%	i	4%	-10%	i	0%
CS(=O)(=O)N1CCC(C(=O)Nc2ccc(Cl)c(C(F)(F)F)c2)CC1	23µM*	?	?	?	i	-23%
O=C(NCc1ccccc1Cl)c1ccc2nc([C@@H]3O[C@H](CO)[C@H](O)[C@H](O)[C@H]3O)[nH]c2c1	4%	i	-19%	14%	i	18%
O=C(Nc1ccc(Cl)c(Cl)c1)N[C@@H]1CC[C@@H](CCn2cc(C3CCCCC3)nn2)O[C@@H]1CO	21µM*	i	?	21µM*	?	23µM*
CCOc1cccc(OCCn2cnc3ccccc3c2=O)c1	-1%	i	15%	18%	i	12%
O=C(Cc1ccccc1)N1CCCC(c2nc(-c3ccc(S(=O)(=O)N4CCCC4)cc3)no2)C1 (stereo not drawn)	?	9.2µM*	?	-7%	i	6%
Cc1cccc(NC(=O)c2ccc(Cn3cc(C(F)(F)F)ccc3=O)cc2)c1	-21%	16µM*	3%	-4%	i	-5%
CCOc1ccc(NC(=O)N2CCC(CN3CCCCCC3)CC2)cc1	?	/	18µM*	/	/	/
CCC(=O)c1ccc(OCC(=O)OCC(=O)c2cc(C)n(CC3CCCO3)c2C)cc1 (stereo not drawn)	8%	?	2%	3%	i	0%
C=CCn1cc(C(=O)OC)c(=O)c2cc(S(=O)(=O)N(CC)CC)ccc21	-2%	i	-2%	0%	i	0%
O=c1cnc2cnc(N3CCNCC3)nc2n1CCc1ccccc1	-24%	/	10%	/	/	/
CC(C)CNS(=O)(=O)c1ccc(NC(=O)Cn2nc(-c3ccc(F)cc3)ccc2=O)cc1	?	i	?	-14%	i	-17%
Cc1cc(C(=O)N2CCN(c3ccccc3Cl)CC2)c(C)o1	12µM*	i	21µM*	-24%	i	-17%
C[C@H](CO)N1C[C@H](C)[C@@H](CN(C)C)Oc2c(NC(=O)CCC(F)(F)F)cccc2C1=O	-6%	i	-7%	9%	i	12%
SMILES	TDP1 cell noCPT	KB-V1 cytotox	DT40 TDP1 CPT	HT1080NT lethal	KB-3-1 cytotox	HT1080 IDH1KD tx
NC(=O)c1ccnc2c(O)cccc12	/	i	/	/	i	/
Cc1ccc(/C=N/N2CCN(C3c4ccccc4-c4ccccc43)CC2)s1	?	i	-14%	19%	i	16%
CC(Oc1ccc(Cl)cc1Cl)C(=O)NCc1ccncc1 (stereo not drawn)	?	21µM*	?	0%	i	-6%
COc1ccccc1C(=O)Nc1ccc(OCC(=O)N2CC(C)OC(C)C2)cc1 (stereo not drawn)	-4%	i	2%	14%	i	21%
COc1ccc(C2(c3ccc(OC)cc3)NC(=O)N(Cn3nnc4ccccc4c3=O)C2=O)cc1	?	i	21µM*	-16%	i	-14%
COC(=O)Cn1c(=NC(=O)c2ccc3c(c2)OCCO3)sc2ccccc21	-11%	/	-3%	/	/	/
CCOc1ccc(CCNC(=O)C2CCN(C(=O)N3CC(CC)Oc4ccccc43)CC2)cc1 (stereo not drawn)	15µM*	/	15µM*	/	/	/
CC(C)CC1C(=O)N(Cc2cn(CCC3OCCO3)nn2)CCS(=O)(=O)N1Cc1ccc(-c2ccccc2)cc1 (stereo not drawn)	21µM*	15µM*	18µM*	?	?	-27%
CCc1ccc(N(C(=O)c2snc(C(N)=O)c2N)C(C(=O)NCC2CCCO2)c2cccs2)cc1 (stereo not drawn)	21µM*	i	?	-2%	i	-25%
O=[N+]([O-])c1cc(Cl)ccc1Sc1cccc2cccnc12	-20%	i	-6%	3%	i	-1%
CCCCN(C)C(=O)CNC(=O)c1nn(-c2ccc(OC)cc2OC)c(=O)c2ccccc12	-15%	i	13%	5%	i	-2%
O=C(Nc1cccc2ccccc12)c1cc2c(cc1Br)OCO2	?	i	?	-8%	i	2%
